Assay results taken from PubChem BioAssay (NCI).
This is part of a sample that, as a whole, favours compounds with a hit. Of some 79,000 tested, about 15% had one in any assay. Values without a mark were called inactive. Activity calls are given as the source filed them. Rule as the data show it: active = growth inhibition above about 70%; inactive = the rest.

How the values were obtained:
[1] = NCI Yeast Anticancer Drug Screen. Data for the rad50 strain (AID 155);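 also: 0% = growth of vehicle-only cultures of the same strain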; conditions: S. cerevisiae rad50 strain growth inhibition, stronger effect = higher value
Procedure, shortened: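 Yeast carrying a defined DNA repair defect were exposed to test compounds, and growth was compared with vehicle-treated controls to give percent inhibition.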

[2] = NCI Yeast Anticancer Drug Screen. Data for the mec2-1 strain (AID 157); conditions: S. cerevisiae mec2-1 strain, stronger effect = higher value
Procedure, shortened: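 Vehicle-treated cultures served as reference for growth inhibition of compound-exposed mec2-1 yeast.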

[3] = NCI Yeast Anticancer Drug Screen. Data for the sgs1 mgt1 strain (AID 161);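 also: 0% = growth of cultures given vehicle only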; conditions: S. cerevisiae sgs1 mgt1 strain, stronger effect = higher value
Procedure, shortened: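 Inhibition of yeast growth, normalised to vehicle-treated controls, is reported for a strain bearing genetic alterations in DNA damage repair.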

[4] = NCI Yeast Anticancer Drug Screen. Data for the cln2 rad14 strain (AID 165);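 also: 0% = growth equal to vehicle treated cultures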; conditions: S. cerevisiae cln2 rad14 strain, stronger effect = higher value
Procedure, shortened: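 Each compound was tested on cln2 rad14 yeast. Inhibition of growth was calculated against vehicle-exposed controls.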

[5] = NCI Yeast Anticancer Drug Screen. Data for the bub3 strain (AID 167); conditions: S. cerevisiae bub3 mutant strain, stronger effect = higher value
Procedure, shortened: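 Compounds were applied to a genetically altered yeast strain carrying a cell-cycle control defect. Growth inhibition was scored against vehicle-treated controls.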

[6] = NCI Yeast Anticancer Drug Screen. Data for the mlh1 rad18 strain (AID 175); conditions: S. cerevisiae mlh1 rad18 strain growth inhibition, stronger effect = higher value
Procedure, shortened: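 Vehicle-treated cultures served as the reference for growth inhibition in a yeast strain carrying DNA damage repair alterations exposed to each compound.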

[7] = at 5.0 µM (retest, dose inferred, filed as 0.5)
[8] = at 50.0 µM (retest, dose inferred, filed as 5.0)

Row | SMILES | growth inhibition [1, 7] | growth inhibition [1, 8] | growth inhibition ([1]; at 50.0 µM) | growth inhibition [2, 7] | growth inhibition [2, 8] | growth inhibition ([2]; at 50.0 µM) | growth inhibition [3, 7] | growth inhibition [3, 8] | growth inhibition ([3]; at 50.0 µM) | growth inhibition [4, 7] | growth inhibition [4, 8] | growth inhibition ([4]; at 50.0 µM) | growth inhibition [5, 7] | growth inhibition [5, 8] | growth inhibition ([5]; at 50.0 µM) | growth inhibition [6, 7] | growth inhibition [6, 8] | growth inhibition ([6]; at 50.0 µM)
1 | On1c(-c2ccccc2)nc2ccccc2c1=S | 32% | 39% | 86.5% (active) | 41% | 43% | 86.7% (active) | 47% | 95% (active) | 37% | 28% | 95% (active) | 25.4% | 50% | 94% (active) | 90.2% (active) | 39% | 43% | 84.5% (active)
2 | CCCCCCCCCCCC[n+]1ccc(CCCCCCCCC)cc1 | 99% (active) | 99% (active) | 99% (active) | 100% (active) | 99% (active) | 99.3% (active) | 100% (active) | 99% (active) | 99.5% (active) | 98% (active) | 99% (active) | 98.5% (active) | 100% (active) | 99% (active) | 98.8% (active) | 99% (active) | 99% (active) | 97.6% (active)
3 | OC(CSc1ccccc1)CN1CCN(c2ccc(Cl)cc2)CC1 (configuration not stated) | 8% | 73% (active) | 84.2% (active) | 5% | 43% | 25.5% | 6% | 90% (active) | 79% (active) | 9% | 62% | 15.6% | 7% | 76% (active) | 80.8% (active) | 4% | 73% (active) | 59.5%
4 | O=C(OC12CC3CC(CC(C3)C1)C2)c1ccc(NCc2cc(O)ccc2O)cc1 | 39% | 94% (active) | 84.7% (active) | 28% | 96% (active) | 88% (active) | 39% | 95% (active) | 90.8% (active) | 17% | 95% (active) | 87.8% (active) | 28% | 91% (active) | 89.8% (active) | 32% | 94% (active) | 88.5% (active)
5 | CC(C)=CCCC(C)C1=C(O)C(=O)C(C)=CC1=O (configuration not stated) | 25% | 97% (active) | 88.8% (active) | 19% | 98% (active) | 93.3% (active) | 15% | 99% (active) | 90.8% (active) | 24% | 86% (active) | 70% | 19% | 99% (active) | 90.6% (active) | 25% | 98% (active) | 87% (active)
6 | CCN(CC)c1ccc(/C=C\C(=O)c2ccc(NC(C)=O)cc2)cc1 | -22% | -8% | 22.8% | -14% | -21% | 55.4% | -13% | -2% | 52% | -11% | -10% | 28.6% | -12% | -4% | 76.8% (active) | -21% | -9% | 52%
7 | CCCN(CCC)C(=O)c1ccc(C)cc1 | 1% | 21% | 4.3% | 2% | 5% | 97.9% (active) | 2% | 5% | 0.05% | 3% | 24% | -17.1% | 3% | 28% | 2.9% | -3% | 17% | 7.2%
8 | S=c1[nH]c2cc(Cl)ccc2s1 | -21% | 64% | 25.2% | -4% | 90% (active) | 42.2% | -6% | 95% (active) | 74.6% (active) | -8% | 93% (active) | -2.15% | -28% | 16% | -4.3% | -12% | 45% | 42.9%
9 | Cn1ccc(=Nc2ccc(NC(=O)c3ccc(N=c4ccn(C)c5ccc([N+](=O)[O-])cc45)cc3)cc2)cc1 | 86% (active) | 98% (active) | 79.7% (active) | 80% (active) | 98% (active) | 87.4% (active) | 92% (active) | 98% (active) | 87.3% (active) | 83% (active) | 96% (active) | 76.6% (active) | 93% (active) | 99% (active) | 87.5% (active) | 72% (active) | 95% (active) | 84.8% (active)
